# Reference: PubChem BioAssay (EPA / NIEHS)
# Records with an inconclusive call do not appear. Activity calls are given as the source filed them. The calls were made as follows: active = hit-call score of the fitted dose curve at least 0.9, where 1 is the maximum; inconclusive = response in the unintended direction; inactive = score below 0.9.
# Target: Bile acid receptor (Homo sapiens) (UniProt Q96RI1)
# Experiment: OT_FXR_FXRSRC1_1440: Odyssey Thera (OT) 24-hour HEK293T Protein-Complementation Assay for Farnesoid X receptor/SRC-1 Co-activator (AID 2283384)
# Description: OT_FXR_FXRSRC1_1440 is a cell-based assay that uses HEK293T, a human kidney cell line, with measurements taken at 24 hours after chemical dosing in a 384-well plate.OT_FXR_FXRSRC1_1440 is one of one assay component(s) measured or calculated from the OT_FXR_FXRSRC1_1440 assay. It is designed to make measurements of protein fragment complementation, a form of binding reporter, as detected with fluorescence intensity signals by Protein-fragment Complementation technology.Data from the assay component OT_FXR_FXRSRC1_1440 was analyzed into 1 assay endpoint. This assay endpoint, OT_FXR_FXRSRC1_1440, was analyzed in the positive analysis fitting direction relative to DMSO as the negative control and baseline of activity. Using a type of binding reporter, measures of receptor for gain-of-signal activity can be used to understand the binding at the pathway-level as they relate to the gene NR1H4. Furthermore, this assay endpoint can be referred to as a primary readout, because the performed assay has only produced 1 assay endpoint. To generalize the intended target to other relatable targets, this assay endpoint is annotated to the nuclear receptor intended target family, where the subfamily is non-steroidal.
# Protein-fragment complementation assay, or PCA, is a method for the identification and quantification of protein-protein interactions. In the PCA, the proteins of interest ("bait" and "prey") are each covalently linked to fragments of a third protein (e.g. DHFR, which acts as a "reporter"). Interaction between the bait and the prey proteins brings the fragments of the reporter protein in close proximity to allow them to form a functional reporter protein whose activity can be measured.
# Chain of Bile acid receptor (Homo sapiens) (Q96RI1 whole entry, looked up): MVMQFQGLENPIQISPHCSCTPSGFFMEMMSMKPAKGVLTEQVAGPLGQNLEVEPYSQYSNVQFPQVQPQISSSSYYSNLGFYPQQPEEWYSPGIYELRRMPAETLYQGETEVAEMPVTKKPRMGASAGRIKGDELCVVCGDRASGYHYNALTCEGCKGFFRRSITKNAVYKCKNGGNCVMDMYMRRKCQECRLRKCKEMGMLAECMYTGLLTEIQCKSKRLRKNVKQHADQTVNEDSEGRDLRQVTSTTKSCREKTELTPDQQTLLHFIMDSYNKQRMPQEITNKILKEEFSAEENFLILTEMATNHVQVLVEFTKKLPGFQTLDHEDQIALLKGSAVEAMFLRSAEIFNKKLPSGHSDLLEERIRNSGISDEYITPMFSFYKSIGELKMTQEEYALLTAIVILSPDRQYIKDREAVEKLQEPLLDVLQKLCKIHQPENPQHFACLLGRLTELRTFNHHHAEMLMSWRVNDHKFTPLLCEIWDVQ
SMILES,outcome,AC50
CC(=O)OCCC(C)CC(C)(C)C (centres undefined),inactive,
CCCCCCCCC=O,inactive,
CC(C)=CCCC(C)CC=O (centres undefined),inactive,
O=C1NC(=O)c2ccccc21,inactive,
c1ccc(CCCc2ccccn2)cc1,inactive,
BrC1CCC(Br)C(Br)CCC(Br)C(Br)CCC1Br (centres undefined),,17.4 µM (active)
CCC(=O)/C=C/C1C(C)=CCCC1(C)C (centres undefined),,82.5 µM (active)
CN(C)CCCN,inactive,
CCCCCCCCCCCCCC(=O)O,,81.8 µM (active)
CC(C)(N)CO,inactive,
CCN(CC)c1ccc2c(-c3ccccc3C(=O)O)c3ccc(=[N+](CC)CC)cc-3oc2c1,,38.9 µM (active)
OCCN1CCNCC1,inactive,
COc1cc(C(C)(C)C)c(O)c(C(C)(C)C)c1,inactive,
O=C(O)c1ccc([N+](=O)[O-])cc1,inactive,
